Bioassay records as filed in PubChem BioAssay.
Pol beta inh = blocks human DNA polymerase beta activity; P06746; Pol beta primer extension/strand displacement, fluorescence kinetic; Potency, µM (series often up to 114 µM), actives largely listed as inhibitors; actives 1.3% (n = 340,000)
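Reaction started by 50 nM substrate onto compound-treated Pol beta (10 nM, 15 min preincubation, room temperature); plates read at 0 min and 10 min. Normalized concentration-effect data fitted by four-parameter Hill equation.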
POLK inh = DNA polymerase kappa (human) inhibition | Potency, µM (titrated, usually from 107 µM), usual class: inhibitors | AID 588579 | actives 0.53% (n = 400,000) | purified Pol kappa, fluorescent DNA synthesis assay, 10 min | Q9UBT6
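10 nM Pol kappa preincubated 15 min at room temperature with compounds, then reaction started with substrate at 50 nM final. Fluorescence read kinetically at 0 and 10 min; buffer-only wells served as negative control.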
GCN5L2 inh = blocks human GCN5L2 histone acetyltransferase; Q92830; actives 0.21% (n = 390,000); Potency, µM (top dose mostly 58.9 µM), usual class: inhibitors; GCN5L2 HAT assay, ThioGlo1 CoA-SH fluorescence; AID 504327
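Preincubate 20nM GCN5L2 with compound 15 min, RT → add 50uM ThioGlo1 + 75uM H3(1-25) + 70uM acetyl-CoA → read fluorescence 0 and 20 min. Primary qHTS; fluorescent artifacts likely.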
POLI inh = DNA polymerase iota (human) inhibition; Pol iota fluorescent replication assay, 10 min; Potency, µM (series often up to 115 µM), usual class: inhibitors; actives 1% (n = 390,000)
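Fluorescent replication assay read twice, at 0 min and 10 min after adding 50 nM (final) substrate. Enzyme (10 nM) and compounds were first incubated 15 min at room temperature; enzyme-free buffer wells were negative controls.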
GLS inh = inhibitors of human glutaminase (GLS); O94925; Potency, µM (titrated, usually from 45.5 µM), actives largely listed as inhibitors; actives 0.21% (n = 410,000); GLS enzymatic activity, qHTS titration
Target sequence (O94925 whole entry, looked up): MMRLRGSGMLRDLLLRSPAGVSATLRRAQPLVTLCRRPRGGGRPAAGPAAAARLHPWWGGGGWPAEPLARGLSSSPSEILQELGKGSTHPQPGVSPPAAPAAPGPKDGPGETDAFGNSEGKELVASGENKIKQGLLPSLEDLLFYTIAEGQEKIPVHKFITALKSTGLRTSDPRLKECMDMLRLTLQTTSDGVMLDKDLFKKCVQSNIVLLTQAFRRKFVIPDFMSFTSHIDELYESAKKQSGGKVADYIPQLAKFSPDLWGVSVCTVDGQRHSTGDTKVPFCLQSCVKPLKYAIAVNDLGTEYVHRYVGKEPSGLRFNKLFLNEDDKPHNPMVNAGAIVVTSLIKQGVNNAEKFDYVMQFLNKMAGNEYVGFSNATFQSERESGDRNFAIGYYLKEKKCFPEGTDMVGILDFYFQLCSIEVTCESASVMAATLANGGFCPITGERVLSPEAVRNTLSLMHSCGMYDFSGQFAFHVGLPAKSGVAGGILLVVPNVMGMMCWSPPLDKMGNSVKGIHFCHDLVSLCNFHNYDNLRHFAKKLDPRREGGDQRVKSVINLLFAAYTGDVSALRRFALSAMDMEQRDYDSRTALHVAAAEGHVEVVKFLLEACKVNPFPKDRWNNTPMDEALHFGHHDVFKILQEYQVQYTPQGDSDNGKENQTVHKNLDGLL
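Two-point fluorescence kinetic (t0, 30 min RT) for hKGA; glutamate detected via glutamate oxidase–HRP–Amplex Red. Substrate: 1 mM L-glutamine solution; buffer 45 mM KH2PO4, pH 8.2.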
Pol eta inh = blocks human DNA polymerase eta activity | Potency, µM (series often up to 114 µM), most hits filed as inhibitors | actives 1.2% (n = 390,000) | recombinant Pol eta, fluorescent DNA replication assay
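Pol eta at 10 nM preincubated with compounds 15 min at room temperature; reaction started with fluorescent substrate (50 nM final) and read kinetically at 0 and 10 min.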
Each line names hits and unclear results; the compound was inactive in the other large screens; ! = not confirmed by another sample. Rows were chosen to be rich in hits. Some 2.4% of all compounds tested hit in one or more screens of this group. Calls come from the whole dose curve; as a rule, active = well fitted inhibition curve with a large enough effect; inconclusive = small, poorly fitted or top-dose-only effect, or another doubt; inactive = no such curve, though single readings can be large or run the other way.

Cc1cccc(CNC(=O)CS(=O)(=O)c2cccc3nsnc23)c1	none
COc1ccc(OCCCCc2c(C)n[nH]c2C)cc1	POLI inh 79µM (no result: Pol beta inh, GCN5L2 inh)
COc1ccc(C(CC(=O)N2CCN(c3ccccc3)CC2)c2c(OC)cc(OC)c3c(-c4ccccc4)cc(=O)oc23)cc1 (stereo unspecified)	Pol beta inh 8.9µM (no result: POLK inh, POLI inh, GLS inh, Pol eta inh)
c1ccc(SSc2ccccn2)nc1	POLI inh inconclusive, GLS inh 10µM (no result: Pol beta inh, GCN5L2 inh)
C(=Nc1cnc2ccccc2c1)c1ccncc1	none (no result: Pol beta inh, GCN5L2 inh, GLS inh, Pol eta inh)
COc1c(Cl)cc(C(=O)NN)cc1Cl	none
CCCCCCCCCCCCCCCCn1cc[n+](Cc2ccccc2)c1C	GCN5L2 inh 8.9µM (no result: Pol beta inh, POLI inh, GLS inh, Pol eta inh)
NNC(=O)c1ccc(C(=O)N(c2ccccc2)c2ccccc2)cc1	none (no result: Pol beta inh, GCN5L2 inh, GLS inh, Pol eta inh)
COc1ccc(OC)c2c(=S)c3ccccc3[nH]c12	POLK inh inconclusive, GCN5L2 inh 14.1µM (no result: Pol beta inh, POLI inh, GLS inh, Pol eta inh)
NC(=O)[C@@H]1CCCNc2c(I)cc([N+](=O)[O-])cc2C(=O)N[C@@H](CCC(=O)O)C(=O)N[C@@H](CO)C(=O)N1	none
CCCCn1c(SCC(=O)NCc2ccco2)nnc1-c1ccoc1C	Pol beta inh inconclusive, POLK inh 35.5µM, POLI inh inconclusive, GLS inh inconclusive, Pol eta inh 12.6µM
C[C@@H]1NC(=O)c2cc([N+](=O)[O-])cc(I)c2NCCCC[C@@H](C(N)=O)NC(=O)[C@H](CCC(=O)O)NC1=O	POLK inh inconclusive, POLI inh 39.8µM, Pol eta inh 22.4µM
CC1CCCN(C(=S)SCC(=O)c2cc(Br)cc(Br)c2O)C1 (stereo unspecified)	Pol beta inh 16µM, POLK inh 25µM, POLI inh 22µM
CCCc1nn2c(=O)cc(COc3ccc(NC(=O)c4ccco4)cc3)nc2s1	Pol eta inh inconclusive
Cc1cc(NC(=O)CSc2nnc(-c3cccc(F)c3)n2N)no1	POLI inh 70.8µM (no result: Pol beta inh)
COc1ccc(NC(=O)C(Cc2ccccc2)NS(=O)(=O)c2ccc3c(c2)CCC(=O)N3)c(OC)c1 (stereo unspecified)	none
CCN(CC)c1nc(N)c2c(N)nc3c(c2c1C#N)CC(c1ccccc1)O3 (stereo unspecified)	POLI inh inconclusive
COCCNC(=S)Nc1ccc(Cl)c(Cl)c1	none
COc1ccc(C(c2c(N)[nH]c(=S)[nH]c2=O)c2c(N)[nH]c(=S)[nH]c2=O)cc1	GLS inh 11µM
C=C1CCN(C(CC(C)C)C(=O)O)S(=O)(=O)c2ccccc21 (stereo unspecified)	none (no result: Pol beta inh, GCN5L2 inh, GLS inh, Pol eta inh)
Cc1ccc(CCNC(=O)Cn2ncc3c(=O)oc4ccccc4c32)cc1	none
Oc1ccc(/C=N/N2CCCCC2)c(O)c1	GLS inh 6.3µM
Cc1nc(SCC(=O)NC(=O)NCc2ccco2)nc(C)c1C	Pol beta inh 18µM, POLI inh inconclusive
Cc1oc2c(c1C(=O)c1ccccc1)C(=O)C(=O)c1ccccc1-2	Pol beta inh 56µM, POLI inh 0.89µM, Pol eta inh 20µM
COc1cccc(Oc2cc(NN3CCCCC3)c([N+](=O)[O-])cc2[N+](=O)[O-])c1OC	Pol beta inh 56.2µM, POLI inh inconclusive
O=C(O)c1ccc(C(=O)Nc2cccc3cccnc23)cc1	none (no result: Pol beta inh, GCN5L2 inh, GLS inh, Pol eta inh)
NC(=O)c1c(NC(=O)COC(=O)c2ccc(O)c(Cl)c2)sc2c1CCCC2	POLI inh inconclusive, Pol eta inh 50µM (no result: Pol beta inh)
Cc1ccc(O)c(NC(=S)NC(=O)C(C)C)c1	GLS inh 20µM
CC(=O)N1CCc2cc(Br)cc(S(=O)(=O)N3CCC(C(=O)Nc4cccc(C)c4C)CC3)c21	Pol beta inh 44.7µM, POLI inh inconclusive
CCCCc1cc(=O)oc2cc(C)cc(OCC(=O)N[C@@H](CSCc3ccccc3)C(=O)O)c12	GCN5L2 inh 1.8µM
COc1ccc(-n2ncc(C(=O)N3CCN(C4CCCCC4)CC3)c2C2CCN(C(=O)OC(C)(C)C)CC2)cc1	none
C=C1NN(Cc2ccccc2)C(=O)N1c1ccc(OCc2ccccc2)cc1	none (no result: Pol beta inh, GCN5L2 inh, GLS inh, Pol eta inh)
COc1cc(OC)c(C2CC(=O)N3CN(C)CSC3=C2C#N)cc1OC (stereo unspecified)	GCN5L2 inh inconclusive
CCOCCCNC(=O)N1CCN(S(=O)(=O)c2ccc3c(ccn3C)c2)CC1	none
CC(O)CNc1nc2c(c(=O)n(Cc3ccc(Br)cc3)c(=O)n2C)n1C (stereo unspecified)	GLS inh 20µM
O/N=C/c1cc(Br)ccc1OCc1ccccc1F	none (no result: Pol beta inh, GCN5L2 inh)
COc1ccc(-c2c(N)nnc3c2[nH]c2ccccc23)cc1OC	none
O=C1CCC(=O)N1c1ccc(-c2nc3sc4c(c3c(=O)o2)CCC4)cc1	none
CCC(C)Sc1nc2c(c(=O)[nH]1)C(c1cccs1)C1=C(CCCC1=O)N2 (stereo unspecified)	Pol beta inh 25µM, POLI inh inconclusive, Pol eta inh inconclusive
COc1ccc2[nH]c3nc(SCC(=O)Nc4ccc5c(c4)OCO5)nnc3c2c1	Pol beta inh 22.4µM, POLI inh inconclusive, Pol eta inh inconclusive
OC[C@@H]1[C@@H](c2ccc(F)cc2)C(c2ccccc2)=NN1c1ccccc1	POLK inh inconclusive (no result: Pol beta inh)
O=C(Cn1cnc2scc(-c3ccccc3)c2c1=O)NCc1ccco1	Pol beta inh 28µM, POLK inh inconclusive, POLI inh 56µM, Pol eta inh 22µM
C=N[C@H](C(=O)N[C@@H]1C(=O)N2[C@@H]1SC(C)(C)[C@@H]2C(=O)O)c1ccccc1	none (no result: Pol beta inh, POLI inh, GLS inh, Pol eta inh)
CCOc1ccc(OCC(=O)NCCS(=O)(=O)N2CCN(c3cccc(Cl)c3)CC2)cc1	none
O=C(O)C1Oc2ccccc2C1c1ccccc1 (stereo unspecified)	none (no result: Pol beta inh, GCN5L2 inh)
